Source: PubChem BioAssay (NCATS)
Results filed as inconclusive are left out. Calls of active or inactive are those of the source. Unless noted, calls follow the shape of the dose curve; as a rule, active = well fitted curve in the direction sought with a large enough effect; inconclusive = small, poorly fitted or top-dose-only effect, or another doubt; inactive = no such curve, though single readings can be large; an effect the other way counts as inactive or inconclusive.

Columns and labels:
[1] = Cell Viability - BJ (AID 421; calls by dose curve;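 also: potency is read from the fitted curve at half-maximal effect; cells exposed to compound for 40 hours at 37 °C before readout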); settings: BJ fibroblast viability, qHTS
Procedure, shortened: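 Cytotoxicity in human BJ foreskin fibroblasts is scored as loss of cellular ATP after a 40-hour exposure, measured by luciferase luminescence. Controls are DMSO and 100 uM tamoxifen.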

[2] = Cell Viability - Jurkat (AID 426;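 active = dose-dependent loss of cell ATP signal giving a full or clear fitted curve, ranked by lower potency value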; also: potency is read from the fitted curve at half-maximal effect); settings: qHTS
Procedure, shortened: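 Cytotoxicity was scored as loss of cellular ATP, measured by luciferase-based luminescence, in Jurkat clone E6-1 cells after 40 h compound treatment; tamoxifen and doxorubicin served as positive controls.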

[3] = Cell Viability - MRC5 (AID 434; calls by dose curve;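 also: potency is read from the fitted curve at half-maximal effect; potency reflects cytotoxicity seen as loss of intracellular ATP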); settings: MRC5 lung fibroblast viability, qHTS
Procedure, shortened: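 ATP luminescence read-out (CellTiter-Glo, 20 min RT) after 40 hr, 37 °C compound exposure of 1500 MRC5 cells/well. Data normalized to DMSO (basal) and 100 uM tamoxifen (100% inhibition); AC50 from standard Hill equation.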

[4] = Cell Viability - SK-N-SH (AID 435; calls by dose curve;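 also: potency is read from the fitted curve at half-maximal effect; compound exposure lasted 40 h at 37 °C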); settings: SK-N-SH neuroblastoma cell viability qHTS
Procedure, shortened: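 SK-N-SH neuroblastoma cells (1500/well) treated 40 h at 37 °C in complete medium; viability read as cellular ATP by CellTiter-Glo luminescence. Normalized to DMSO and 100 uM tamoxifen; AC50 from Hill fits of qHTS concentration-response.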

[5] = molecular target: Mitogen-activated protein kinase 10 (Mus musculus) (UniProt Q61831); assay: JNK3 AlphaScreen Assay (AID 530; active = well fitted curve in either direction with a large enough effect, not every such curve was filed as active;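 also: kinase came from lysate of stimulated human HepG2 cells; signal reports phosphorylation of biotinylated GST-cJun 1-79 at Ser73 with 10 µM ATP; % is scaled to controls: 0 for no effect and ±100 for the full control effect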); settings: JNK3 lysate, c-Jun phosphorylation; series mostly up to 57.1 µM
Procedure, shortened: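 HepG2 lysate (IL-1b/TNFa pre-activated) + biotin-GST-cJun 1-79 + anti-pSer73 cJun; cpd titration, 15 min RT; ATP 10 uM start; Tris pH 7.6, MgCl2, DTT, vanadate; beads in EDTA buffer; AlphaScreen.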

[6] = Cell Viability - N2a (AID 540); settings: N2a mouse neuroblastoma cell viability; activity change, negative = cytotoxicity: at 92.2 µM (top of the series);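 also: plate controls were DMSO alone for no effect and tamoxifen control for full effect; nearly all actives have a fitted effect of over 45% in size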
Procedure, shortened: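 In this qHTS cytotoxicity screen, ATP-dependent luciferase luminescence reports viable N2a cells after a 40 hr compound exposure in complete culture medium. Potencies are AC50 values from standard Hill equation fits.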

[7] = Cell Viability - NIH 3T3 (AID 541); settings: NIH 3T3 cell viability, qHTS; activity change, negative = cytotoxicity: at 92.2 µM (top of the series);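 also: plate controls were DMSO alone for no effect and tamoxifen positive control for full effect; nearly all actives have a fitted effect of over 25% in size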
Procedure, shortened: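 In this cytotoxicity screen, acute toxicity is scored as an ATP drop measured by CellTiter-Glo in NIH 3T3 fibroblasts following a 40 hr, 37 °C incubation with compound.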

[8] = Cell Viability - HUV-EC-C (AID 542); settings: HUV-EC-C endothelial cell viability, qHTS; series mostly up to 92.2 µM; also: % is scaled to controls: 0 for no effect and ±100 for the full control effect; nearly all actives have a fitted effect of over 35% in size
Procedure, shortened: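 Concentration-dependent ATP loss in HUV-EC-C cells is the measure. Exposure lasts 40 hr at 37 °C; luminescence follows CellTiter-Glo addition, and Hill fits give AC50.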

[9] = Cell Viability - H-4-II-E (AID 543); settings: H-4-II-E rat hepatoma viability; series mostly up to 92.2 µM; also: % is scaled to controls: 0 for no effect and ±100 for the full control effect; nearly all actives have a fitted effect of over 35% in size
Procedure, shortened: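 AC50 from Hill-modelled qHTS concentration-response curves. H-4-II-E rat hepatoma cells in complete medium, 40 hr exposure at 37 °C, viability by CellTiter-Glo ATP luminescence.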

[10] = Cell Viability - SH-SY5Y (AID 544); settings: SH-SY5Y neuroblastoma cell viability; viability change, negative = cytotoxic: at 92.2 µM (top of the series); also: nearly all actives have a fitted effect of over 55% in size
Procedure, shortened: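 Quantitative HTS in SH-SY5Y neuroblastoma cells, 40 hr treatment at 37 °C, ATP content by luciferase luminescence; AC50 from Hill fits.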

[11] = Cell Viability - Renal Proximal Tubule (AID 545); settings: renal proximal tubule cells viability, primary cells of rat origin; series mostly up to 91.7 µM; also: nearly all actives have a fitted effect of over 40% in size
Procedure, shortened: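 Rat renal proximal tubule primary cells, 1000/well, exposed to compounds for 40 hr at 37 °C in complete medium; cellular ATP read by CellTiter-Glo luminescence. AC50 from concentration-response fitted with standard Hill equation.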

[12] = Cell Viability - Mesenchymal (AID 546); settings: mesenchymal cells viability, qHTS; series mostly up to 91.7 µM;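 also: cells exposed to compound for 40 hours before reading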
Procedure, shortened: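 Human renal mesenchymal cells (glomerulus-derived), 1000 cells/well, 5 hr 37 °C pre-incubation; compound 40 hr, 37 °C; CellTiter-Glo, 20 min RT; luminescence; AC50 via Hill equation.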

[13] = Cellular Toxicity (caspase-3) HepG2 (AID 654); settings: HepG2 caspase-3 activation, luminescence; series mostly up to 92.2 µM;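 also: cells exposed to compound for 16 hours before reading; 0% = DMSO alone and 100% = caspase signal from 100 µM tamoxifen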
Procedure, shortened: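 Concentration-response AC50 values reflect caspase-3/7 induction in HepG2 cells after 16 hours of compound exposure, quantified by luminescence from liberated aminoluciferin and referenced to 100 uM tamoxifen as full stimulation.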

[14] = Cellular Toxicity (caspase-3) Jurkat (AID 655); settings: Jurkat caspase-3 activation, luminescence; caspase-3 activation: at 92.2 µM (top of the series), DMSO = 0%, tamoxifen = 100%;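 also: cells exposed to compound for 16 h at 37 °C before reading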
Procedure, shortened: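 Jurkat cells (5000/well) in complete medium exposed 16 h at 37 C; caspase-3/7 activity read by Caspase-Glo luminescence after 20 min at room temperature. Normalized to DMSO and 100 uM tamoxifen; AC50 from Hill fits.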

[15] = Cellular Toxicity (caspase-3) HUV-EC-C (AID 656); settings: HUV-EC-C cells, caspase-3 activation (apoptosis), vehicle = 0, 100 µM tamoxifen = 100%; series mostly up to 92.2 µM
Procedure, shortened: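 HUV-EC-C cells (1000/well) in complete medium, compound-treated 16 h at 37 °C; caspase-3/7 activity read by Caspase-Glo 3/7 luminescence. Normalized to DMSO (basal) and 100 uM tamoxifen (100%); AC50 from Hill-equation concentration-response fits.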

[16] = Cellular Toxicity (caspase-3) SHSY5Y (AID 657); settings: SH-SY5Y caspase-3 activation, DMSO zero, 10 µM staurosporine = 100%; series mostly up to 91.7 µM
Procedure, shortened: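 SH-SY5Y human neuroblastoma cells, 1500/well, exposed to compound for 16 hours at 37 °C in complete medium. Caspase-3/7 activity read by Caspase-Glo luminescence after 1 hr at room temperature, normalized to DMSO and 10 uM staurosporine; AC50 from Hill fit.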

[17] = Cellular Toxicity (caspase-3) MRC-5 (AID 659); settings: MRC-5 cells, luminescence, normalized: DMSO 0%, 10 µM staurosporine 100%; series mostly up to 91.7 µM
Procedure, shortened: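 MRC-5 fibroblasts, 1500/well; 16 h cpd, 37 °C; Caspase-Glo 3/7, 1 h RT; lumi read. Norm: DMSO = 0%, 10 uM staurosporine = 100%. Hill-fit AC50 from qHTS conc-response.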

[18] = Cell Viability - HepG2 (AID 433; calls by dose curve;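 also: potency is read from the fitted curve at half-maximal effect; potency for ATP loss meaning cytotoxicity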); settings: qHTS
Procedure, shortened: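 HepG2 cells, 1500 per well, treated 40 hr at 37 °C in complete medium; viability from intracellular ATP by CellTiter-Glo luminescence. Normalized to DMSO and 100 uM tamoxifen; AC50 from Hill fit of qHTS concentration-response.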

[19] = Cellular Toxicity (caspase-3) BJ (AID 658); settings: BJ fibroblasts, luminescence, normalized: DMSO 0%, staurosporine 100%; series mostly up to 91.7 µM
Procedure, shortened: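 qHTS, BJ fibroblasts, 1000 cells/well; 5 hr preincubation, 16 hr compound, 37 °C; Caspase-Glo 3/7 reagent, 1 hr RT; luminescence. DMSO = 0%, 10 uM staurosporine = 100%. Hill-equation AC50.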

NC(=O)c1ccccc1[N+](=O)[O-]
inactive: Potency [1] > 92 µM | Potency [2] > 92 µM | Potency [3] > 92 µM | Potency [4] > 92 µM | outcome [5] | activity change, negative = cytotoxicity [6] -5.05% | Potency [7] | Potency [8] | Potency [9] | Potency [10] | Potency [11] | Potency [12] | Potency [13] | caspase-3 activation [14] -0.0168% | outcome [15] | outcome [16] | outcome [17]

Nc1cccc(C(F)(F)F)c1
inactive: Potency [1] > 92 µM | Potency [2] > 92 µM | Potency [18] > 92 µM | Potency [3] > 92 µM | Potency [4] > 92 µM | outcome [5] | activity change, negative = cytotoxicity [6] 0.982% | Potency [7] | Potency [8] | Potency [9] | Potency [10] | Potency [11] | Potency [13] | caspase-3 activation [14] -0.253% | outcome [15] | outcome [16] | outcome [19] | outcome [17]

C1COC1
inactive: Potency [1] > 92 µM | Potency [2] > 92 µM | Potency [18] > 92 µM | Potency [3] > 92 µM | Potency [4] > 92 µM | outcome [5] | activity change, negative = cytotoxicity [6] -2.69% | Potency [7] | Potency [10] | Potency [11] | Potency [12] | Potency [13] | caspase-3 activation [14] -0.0782% | outcome [15] | outcome [16] | outcome [17]

Cc1cccc(C(=O)O)c1
inactive: Potency [1] > 92 µM | Potency [2] > 92 µM | Potency [18] > 92 µM | Potency [3] > 92 µM | Potency [4] > 92 µM | outcome [5] | activity change, negative = cytotoxicity [6] -7% | Potency [7] | Potency [8] | Potency [9] | Potency [10] | Potency [11] | Potency [12] | Potency [13] | caspase-3 activation [14] -6.77% | outcome [15] | outcome [16] | outcome [17]

COc1ccc(OC)cc1
inactive: Potency [1] > 92 µM | Potency [2] > 92 µM | Potency [18] > 92 µM | Potency [3] > 92 µM | Potency [4] > 92 µM | outcome [5] | activity change, negative = cytotoxicity [6] 0.243% | Potency [7] | Potency [8] | Potency [9] | Potency [11] | Potency [12] | caspase-3 activation [14] 0.323% | outcome [15] | outcome [16] | outcome [19] | outcome [17]

CCCCC(C=O)CC (configuration not stated)
inactive: Potency [1] > 92 µM | Potency [2] > 92 µM | Potency [18] > 92 µM | Potency [3] > 92 µM | Potency [4] > 92 µM | outcome [5] | activity change, negative = cytotoxicity [6] 2.46% | Potency [7] | Potency [9] | Potency [10] | Potency [12] | Potency [13] | caspase-3 activation [14] -0.967% | outcome [15] | outcome [16] | outcome [17]
